An excerpt weighted towards active compounds, which were near 2.3% of everything screened.
ANO1 activ: mouse TMEM16A channel activation, primary screen; HEK293 TMEM16A/YFP-H148Q/I152L, iodide quench fluorescence; hits give low values; AID 623877; Q8BHY3; 340,000 tested, 0.3% active; B-score at 10 µM;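 active = fluorescence-ratio B-score plate-corrected deviation score at least 3 library SD below zero, with starting fluorescence score within 5 deviations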;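 note: channel opened by trigger with iodide after compound preincubation; score built on the fluorescence ratio of max minus min over baseline; more negative score means more quench and so TMEM16A activation or potentiation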
Target sequence (Q8BHY3 whole entry, looked up): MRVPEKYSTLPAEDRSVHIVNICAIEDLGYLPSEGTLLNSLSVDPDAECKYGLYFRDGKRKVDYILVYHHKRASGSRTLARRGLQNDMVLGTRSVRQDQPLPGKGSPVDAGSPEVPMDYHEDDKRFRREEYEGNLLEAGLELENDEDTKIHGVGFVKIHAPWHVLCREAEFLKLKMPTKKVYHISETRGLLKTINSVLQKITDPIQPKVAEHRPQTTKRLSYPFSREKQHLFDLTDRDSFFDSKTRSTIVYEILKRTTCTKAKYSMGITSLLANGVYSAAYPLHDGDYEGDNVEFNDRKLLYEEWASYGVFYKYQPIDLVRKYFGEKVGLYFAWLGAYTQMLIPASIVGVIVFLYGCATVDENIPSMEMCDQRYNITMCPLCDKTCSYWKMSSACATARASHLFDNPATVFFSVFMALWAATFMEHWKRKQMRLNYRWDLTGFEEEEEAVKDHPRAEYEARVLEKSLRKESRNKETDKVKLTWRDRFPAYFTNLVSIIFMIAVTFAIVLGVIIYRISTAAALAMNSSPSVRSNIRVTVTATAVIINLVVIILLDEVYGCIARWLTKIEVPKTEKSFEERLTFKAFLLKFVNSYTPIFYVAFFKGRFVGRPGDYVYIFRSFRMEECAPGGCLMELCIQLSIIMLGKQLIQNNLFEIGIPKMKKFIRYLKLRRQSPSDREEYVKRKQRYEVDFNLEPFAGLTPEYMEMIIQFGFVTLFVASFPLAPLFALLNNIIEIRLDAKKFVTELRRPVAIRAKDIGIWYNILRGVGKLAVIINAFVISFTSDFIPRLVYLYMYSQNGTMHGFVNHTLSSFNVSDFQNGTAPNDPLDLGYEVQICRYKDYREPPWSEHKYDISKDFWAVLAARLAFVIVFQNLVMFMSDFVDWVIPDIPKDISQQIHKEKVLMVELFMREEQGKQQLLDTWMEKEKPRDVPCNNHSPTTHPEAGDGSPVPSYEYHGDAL
CHT allo act: human CHT allosteric activation; Q9GZV3; CHT-expressing cells, membrane potential dye, choline EC20; hits give high values; LV-AA mutant CHT in HEK293 cells; B-score at 10 µM; 310,000 tested, 0.49% active; AID 488977;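 active = initial fluorescence not abnormally high and integrated response B-score, plate-corrected, over 3 SD above library mean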
CHT block: inhibits the human high affinity choline transporter; Q9GZV3; CHT-expressing cells, membrane potential dye, choline response; hits give low values; B-score at 10 µM; 310,000 tested, 0.86% active; AID 488975;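 active = B-score over 3 SD under the library average, and starting fluorescence ratio not unusually high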;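 note: choline stimulus applied at its EC90 after an EC20 pre-addition; B-score computed on integrated fluorescence ratio after choline addition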
TMEM16A inh: mouse TMEM16A channel inhibition, primary screen; AID 588511; HEK293 TMEM16A/YFP iodide influx fluorescence, ionomycin; normalized B-score (activity score, 25-100; higher = stronger inhibition) at 10 µM; 310,000 tested, 1.2% active;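 active = ratio plate-corrected score three or more library SD toward inhibition, starting fluorescence score within five deviations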;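 note: score derived from kinetic fluorescence span divided by baseline fluorescence per well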
CHT activ conf: human CHT activation, confirmatory screen | shares compounds with CHT allo act | CHT-expressing cells, membrane potential dye fluorescence (FDSS); % of choline EC20–EC90 response window; HEK293 expressing CHT LV-AA mutant; choline added at its EC20 | activation, % at 10 µM | 2,500 tested, 91% active | AID 504833;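 active = primary screen active, with duplicate mean activation above negative control mean plus 3 SD, cut at about 11% in these data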
HEK293 MP dye: CHT activator counter-screen hit in parental HEK293 cells. membrane potential dye fluorescence (FDSS); measured after EC20 choline addition. ratio readout change at 10 µM, hits read low. 2,500 tested, 62% active. shares compounds with CHT allo act;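 active = duplicate-averaged ratio beyond 3 SD from buffer wells, up or down, though filed actives are nearly all decreases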
Hits are given with their value; n = inactive; x = no result shown; ! = not confirmed by another sample.

SMILES | ANO1 activ | CHT allo act | CHT block | TMEM16A inh | CHT activ conf | HEK293 MP dye
CCCc1cc(Nc2cccc(OCC)c2)n2ncnc2n1 | n | n | n | n | x | x
c1nc2sc3c(c2c2nnnn12)CCCC3 | n | n | n | n | x | x
CCOC(=O)c1sc(NC(=O)Cc2ccccc2OC)nc1C | n | n | n | n | 15 | n
O=C(NCCO)c1ccc2c3n(nc2c1)-c1ccc(Cl)cc1CO3 | n | 8.6 | n | n | 20 | -23
O=C(Nc1ccc(-c2n[nH]c(=S)o2)cc1)c1ccccc1Br | n | n | n | n | x | x
CCCCCCCCC1=NCCc2c1[nH]c1ccccc21 | n | n | n | n | 48 | n
Cc1ccc(-c2c3c(=O)n(C)c(=O)n(C)c3cn2CCCN2CCOCC2)cc1 | n | 8.05 | n | n | 69.9 | -67.8
CNC(=O)/C(C#N)=C/c1c(N2CCCCCC2)nc2ccccn2c1=O | n | 6.44 | n | n | n | -36
CC(C)CNS(=O)(=O)c1ccc(CCC(=O)N2CCN(Cc3ccccc3)CC2)cc1 | n | n | n | n | x | x
CC(C)(C)n1nnnc1C(c1cccnc1)N1CCN(c2cccc(C(F)(F)F)c2)CC1 (stereo not given) | n | 7.77 | n | n | 20.8 | n
CN(C)CCNC(=O)c1onc(CSc2ccncc2)c1C(=O)NCCN(C)C | n | n | n | n | 50.2 | -58.2
CCOC(=O)c1sc(NC(=O)c2c(OC)cccc2OC)nc1C | n | n | n | n | x | x
O=C(CSc1nc2ccccc2c(=O)n1-c1ccc(Cl)cc1)N/N=C/C=C/c1ccccc1[N+](=O)[O-] | n | 7.71 | n | n | 13.0 | n
CCOC(=O)c1c[nH]c2c(C)cc(C)cc2c1=O | n | 8.13 | n | n | 62.9 | -37.1
Cc1ccc(C)c(CN2C(=O)CSc3ccc(C(=O)NCC(C)CN4CCC(C)CC4)cc32)c1 (stereo not given) | n | 6.81 | n | n | 39.6 | -33.8
CC(=O)Oc1cccc2c1C(=O)C1CC=CC(OC(C)=O)C1C2=O (stereo not given) | n | x | x | x | x | x
CC(NC(=O)CN(C)Cc1ccc(Br)cc1)c1ccccc1 (stereo not given) | n | 8 | n | n | 17 | n
COCCCNC(=O)Cc1ccc(S(=O)(=O)N2CCOCC2)s1 | n | x | x | x | x | x
Cc1ccc2c(CN3CCN(CCO)CC3)cc(=O)oc2c1C | n | 8.9 | n | n | 54 | -59
COc1ccc(-n2c(C)c(C)c3c(NCCN(C)C)ncnc32)cc1 | n | 7 | n | n | 45.2 | -33.4
CCOc1ccc(S(=O)(=O)N2CCCCC2)cc1NC(=O)C1CSC2(C)CCC(=O)N12 (stereo not given) | n | n | n | n | 25.5 | n
CC(C)C[C@@H](CN1C(=O)C(=O)NC[C@@H]1CC(C)C)NC(=O)Cc1ccccc1 | n | x | x | x | x | x
CC12CCC(C(=O)N(c3nccs3)C1=O)C2(C)C (stereo not given) | n | x | x | x | x | x
Cc1nn2c(NCCCN(C)C)c3c(nc2c1-c1ccccc1)CCC3 | n | 8.25 | n | n | 44.8 | -57.3
COc1cc(OC)cc(C(=O)NCC(=O)NCC(c2ccco2)N2CCCCC2)c1 (stereo not given) | n | x | x | x | x | x
SMILES | ANO1 activ | CHT allo act | CHT block | TMEM16A inh | CHT activ conf | HEK293 MP dye
CNC(=S)N/N=C/c1cc(C)n(-c2ccc(Cl)c(Cl)c2)c1C | n | 9.3 | n | n | n | n
COc1ccccc1C(=O)Nc1ccnn1C1CCN(C/C=C/c2ccc(F)cc2)CC1 | n | n | n | n | n | n
O=C(COC(=O)c1ccc(S(=O)(=O)N2CCCCC2)cc1)NCc1ccccc1 | n | x | x | x | x | x
Cc1ccc2c(c1)C(c1ccc(O)cc1)(c1ccc(O)cc1)C(=O)N2C | n | 6.37 | n | n | n | n
Cc1cc(O)ccc1NC(=O)c1ccccc1 | n | n | n | n | x | x
Cc1nnc(NC(=O)CSc2ccc3nnc(-c4ccccn4)n3n2)s1 | n | n | n | n | x | x
Cc1ccc(Nc2c(O)nc[nH]c2=O)cc1 | n | x | x | x | x | x
CSC1SCC2C(=O)N(C)C(C(C)C)C(=O)OCC(NC(=O)c3cnc4ccccc4n3)C(=O)NC(C)C(=O)N(C)C1C(=O)N(C)C(C(C)C)C(=O)OCC(NC(=O)c1cnc3ccccc3n1)C(=O)NC(C)C(=O)N2C (stereo not given) | n | x | x | x | x | x
COc1cc(OC)c(OC)cc1/C=N/NC(=O)C[n+]1ccccc1 | n | n | n | n | 51.3 | -41.8
O=C(NCc1ccccc1)C(c1cccs1)N(C(=O)c1csnn1)C1CC1 (stereo not given) | n | n | n | n | x | x
C=CCOc1cccc(/C=N/NC(=O)CN(c2cc(Cl)ccc2OC)S(=O)(=O)c2ccc(C)c([N+](=O)[O-])c2)c1 | n | n | n | n | n | n
O=C(C[C@@H]1C/C=C/CC[C@H](Cc2ccc(F)cc2)C(=O)OC[C@@H](Cc2ccccc2)NC1=O)N[C@H](CO)Cc1ccccc1 | n | x | x | x | x | x
CCOC(=O)c1ccc(N=Nc2c(C)[nH]n(-c3ccccc3)c2=O)cc1 | n | n | n | n | x | x
O=C(CCNS(=O)(=O)c1ccc(Br)cc1)N1CCN(c2ccccc2O)CC1 | n | n | n | n | x | x
O=C1OCCC1Sc1nnnn1-c1ccccc1 (stereo not given) | n | n | n | n | x | x
CCCc1[nH]n(-c2ccc([N+](=O)[O-])cc2)c(=O)c1C=NCCCn1ccnc1 | n | n | n | n | 37.2 | -48.3
Cc1ccc2ccc3cccnc3c2n1 | n | 6.88 | n | n | 55.4 | -73
COC(=O)C1=C(C)N(Cc2ccccc2)C(=NCc2ccccc2)N[C@H]1c1cccc(F)c1 | n | 16 | n | n | 40 | n
COc1ccc([C@@H]2CC=C(C(=O)O)[C@H](c3ccc(F)cc3)N2S(=O)(=O)c2ccc(C)cc2)cc1OC | n | n | n | n | x | x
Cc1nn(-c2ccccc2)c(C)c1/C=N/n1cnnc1 | n | n | n | n | x | x
CCOc1cc(N2CCOCC2)c(OCC)cc1NC(=O)COC(=O)c1ccc(Cl)cc1N | n | x | x | x | x | x
N=C1C(c2ccc(Br)cc2)=C(O)C2CCc3ccccc3N12 (stereo not given) | n | 12.9 | n | n | 55.0 | -66.6
CCCCCCC(NC(=O)c1ccc(C)cc1)C(=O)O (stereo not given) | n | x | x | x | x | x
CC(NC(=S)Nc1ccc([N+](=O)[O-])cc1)c1ccncc1 (stereo not given) | n | n | n | n | x | x
Cc1cccc(N2CCN(C(c3ccncc3)c3nnnn3C(C)(C)C)CC2)c1C (stereo not given) | n | n | n | n | 29.3 | n
SMILES | ANO1 activ | CHT allo act | CHT block | TMEM16A inh | CHT activ conf | HEK293 MP dye
Cc1ccc(S(=O)(=O)N(C)C)cc1NC(=O)CSc1nc2ncc(Cl)cc2[nH]1 | n | x | x | x | x | x
Cc1cn2nc(N)c3ccccc3c2n1 | n | n | n | n | 62.1 | -56.9
CCN1CCN(c2c(Cl)cccc2NC(=O)c2ccco2)CC1 | n | 7.57 | n | n | 54.4 | -33.1
CNC(=O)c1ccc(Nc2nnc(C)c3ccccc23)cc1 | n | n | n | n | 47.4 | -48.3
Cc1ccc(-c2ccc(S(=O)(=O)NCC3CCCO3)cc2)cc1 (stereo not given) | n | n | n | n | x | x
Cc1cc(C)cc(NC(=O)N2CCN(Cc3ccc4c(c3)OCO4)CC2)c1 | n | n | n | n | x | x
O=C(O)/C=C/C(=O)Nc1ccc2c(c1)C(=O)c1ccccc1C2=O | n | n | n | n | 28.2 | -26.6
CC1CCN(CCCn2c(SCC(=O)Nc3ccccc3Cl)nc3ccccc3c2=O)CC1 | n | 6.4 | n | n | 52 | -34
Cn1nnc2c[n+](CC(=O)c3ccc4ccccc4c3)cc(Br)c21 | n | 10.4 | n | n | 58.4 | -93.6

Compound activity: PubChem, Johns Hopkins Ion Channel Center
